Bioassay records as filed in PubChem.
Shown are actives, neighbours in structure and some others; about 3.4% of the full set was active somewhere.
GPR151 activ = activates the human receptor GPR151; activation, % at 11.2 µM; PathHunter beta-arrestin GPR151 cells, luminescence; hit rate 1% among 650,000; AID 1508602; in the data active means activation above about 4.9%;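 further: 0% = median of compound wells and 100% = cells with positive control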
FBW7 activator = activators of human E3 ligase FBW7; normalized activity (activation), % at 26.1 µM; hit rate 0.13% among 650,000; AID 1259310; AlphaScreen FBW7–phospho-cyclin E peptide binding, activator screen; in the data active means normalized activity above about 1.9%;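 further: purified mutant Fbw7 with reduced substrate affinity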
TEAD-YAP inh = TEAD-YAP interaction inhibition; HEK-TIYL cells, TEAD-Gal4/YAP UAS-luciferase luminescence; inhibition, % at 9.12 µM; hit rate 1.4% among 640,000; in the data active means inhibition above about 32%;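 further: 0% = median of test compound wells and 100% = reference inhibitor wells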
MITF inh = human MITF inhibition, primary screen | hit rate 0.91% among 650,000 | AlphaScreen MITF homodimerization, bead proximity signal | inhibition, % at 2.6 µM; in the data active means inhibition above about 50%;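 further: 0% = vehicle wells with protein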
Target sequence (O75030 whole entry, looked up): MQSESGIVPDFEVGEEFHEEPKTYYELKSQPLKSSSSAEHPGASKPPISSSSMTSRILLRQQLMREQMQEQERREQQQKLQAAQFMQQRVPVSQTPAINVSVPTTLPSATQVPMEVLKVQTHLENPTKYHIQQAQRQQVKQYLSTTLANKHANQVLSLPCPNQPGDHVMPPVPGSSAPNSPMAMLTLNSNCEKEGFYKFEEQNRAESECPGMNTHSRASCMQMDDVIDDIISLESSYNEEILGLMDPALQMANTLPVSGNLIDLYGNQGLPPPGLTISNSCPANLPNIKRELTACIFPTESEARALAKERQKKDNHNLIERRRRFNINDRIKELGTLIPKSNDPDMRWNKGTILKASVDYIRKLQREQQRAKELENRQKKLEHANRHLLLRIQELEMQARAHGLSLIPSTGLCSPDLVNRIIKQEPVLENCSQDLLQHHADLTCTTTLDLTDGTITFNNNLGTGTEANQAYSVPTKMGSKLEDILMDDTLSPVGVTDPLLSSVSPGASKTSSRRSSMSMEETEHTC
GPR151 conf act = human GPR151 activation, confirmation screen; GPR151 PathHunter beta-arrestin cells, luminescence, 90 min; % of EA-reagent control over plate median; shares compounds with GPR151 activ; AID 1508609; activation, % at 11.2 µM; 6,700 tested, under 10 active;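 active means mean percent activation across replicates above the confirmation screen cutoff of 4.91%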
GPR119 counter = activates human GPR119 in a GPR151 counter-screen. shares compounds with GPR151 activ. AID 1508611. activation, % at 11.2 µM. hit rate 0.3% among 6,700. GPR119 PathHunter beta-arrestin cells, luminescence, 90 min; 0 = compound-well median, 100 = enzyme-acceptor control;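 active means mean percent activation in the counterscreen above 29.09%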;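 further: counterscreen on off-target GPR119 to flag nonselective hits from the GPR151 activator screen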
* marks the source's active call; other numbers are inactive results.

How did CCC(=O)Nc1cccc(NC(=S)NC(=O)c2ccccc2OC)c1 do in these assays?
GPR151 activ: 8.8*; FBW7 activator: 0; TEAD-YAP inh: -50; MITF inh: 12; GPR151 conf act: 0; GPR119 counter: -9

What do the screens show for `COc1ccc(CNC(=O)N2CCCC(c3nnc(-c4ccccc4F)s3)C2)cc1` (configuration not stated)?
GPR151 activ: 0; FBW7 activator: 0; TEAD-YAP inh: -23; MITF inh: 12

How did O=C(c1ccccc1)N1CC[C@H]2[C@H](CCCN2C(=O)[C@@H]2C[C@@H]3C=C[C@H]2C3)C1 do in these assays?
GPR151 activ: 0; FBW7 activator: 0; TEAD-YAP inh: -4; MITF inh: 1

Results for O=C(c1ncoc1-c1cccs1)N1CCN(c2ccccc2F)CC1 ?
GPR151 activ: 5.1*; FBW7 activator: 0; TEAD-YAP inh: -21; MITF inh: -3; GPR151 conf act: 1; GPR119 counter: 2

How did CCOc1cc(C)c(S(=O)(=O)N2CCCC2)cc1C do in these assays?
GPR151 activ: 6.7*; FBW7 activator: 0; TEAD-YAP inh: -5; MITF inh: -32; GPR151 conf act: 0; GPR119 counter: -3

What do the screens show for `Cc1cc(Cl)ccc1OCC(=O)Nc1ncccn1`?
GPR151 activ: 1; FBW7 activator: 0; TEAD-YAP inh: -19; MITF inh: 6

How did Cc1c(Cl)cccc1N(CC(=O)Nc1ccc(F)c(Cl)c1)S(C)(=O)=O do in these assays?
GPR151 activ: 5.5*; FBW7 activator: 0; TEAD-YAP inh: 5; MITF inh: -10; GPR151 conf act: 2; GPR119 counter: -2

How did O=C(Nc1ccc(S(=O)(=O)N2CCOCC2)cc1)c1cc(Cl)ccc1Cl do in these assays?
GPR151 activ: 1; FBW7 activator: 0; TEAD-YAP inh: 1; MITF inh: 1

What do the screens show for `Cc1ccnc(NC(=O)C2CC=CCC2C(=O)O)c1` (configuration not stated)?
GPR151 activ: 6.3*; FBW7 activator: 0; TEAD-YAP inh: -5; MITF inh: 14; GPR151 conf act: 0; GPR119 counter: -4

How did CCn1nc(C)c(CN2CCC3(CC2)CC3C(=O)NCc2ccccc2)c1C (configuration not stated) do in these assays?
GPR151 activ: 5.4*; FBW7 activator: 0; TEAD-YAP inh: 8; MITF inh: -3; GPR151 conf act: 0; GPR119 counter: 0

What do the screens show for `COCCNc1nc(-c2ccccc2C)ccc1C(=O)N1CCN(C)CC1`?
GPR151 activ: 1; FBW7 activator: 0; TEAD-YAP inh: -6; MITF inh: 7

Results for COc1ccc(OC)c(C2=C/C(=C/c3cccc(OC)c3OC)C(=O)O2)c1 ?
GPR151 activ: 5.1*; FBW7 activator: 0; TEAD-YAP inh: -6; MITF inh: -5; GPR151 conf act: 0; GPR119 counter: 4

Results for Cc1cc(Nc2ccc(F)c(Cl)c2)nc(-n2nc(C)cc2C)n1 ?
GPR151 activ: -1; FBW7 activator: 1; TEAD-YAP inh: 6; MITF inh: 15

How did CC(C)(C)c1ccc(OCC(=O)N2CCCC2)c(Br)c1 do in these assays?
GPR151 activ: 1; FBW7 activator: 1; TEAD-YAP inh: -20; MITF inh: 21

Results for CCOc1ccc(-n2cc(-c3ccccc3)c3c(N4CCN(c5cccc(C)c5)C(C)C4)ncnc32)cc1 (configuration not stated) ?
GPR151 activ: 1; FBW7 activator: 0; TEAD-YAP inh: 2; MITF inh: -7

Results for O=C(Cn1cc2c(n1)CCCCC2)N1CCc2ccccc21 ?
GPR151 activ: 5.4*; FBW7 activator: 0; TEAD-YAP inh: -4; MITF inh: 3; GPR151 conf act: -1; GPR119 counter: -2

Results for COc1cc(OC)cc(C(=O)N2CCN(C3CCCCC3)CC2)c1 ?
GPR151 activ: 5.0*; FBW7 activator: 0; TEAD-YAP inh: 0; MITF inh: 27; GPR151 conf act: 0; GPR119 counter: 16

What do the screens show for `COc1cccc2cc(S(=O)(=O)c3ccc(F)cc3)c(=O)oc12`?
GPR151 activ: -1; FBW7 activator: 0; TEAD-YAP inh: -3; MITF inh: 6

How did CCC(Sc1nc2cc3c(cc2c(=O)n1CCCCCC(=O)NCc1ccc(OC)cc1)OCO3)C(=O)NCc1ccco1 (configuration not stated) do in these assays?
GPR151 activ: 5.0*; FBW7 activator: 0; TEAD-YAP inh: 0; MITF inh: 0; GPR151 conf act: -1; GPR119 counter: -3

Results for C=CCNC(=S)N1CCN(C2c3cccc4cccc(c34)C2NS(=O)(=O)c2ccc(Cl)cc2)CC1 (configuration not stated) ?
GPR151 activ: 0; FBW7 activator: 0; TEAD-YAP inh: 9; MITF inh: 28

How did O=C(NC1CC1)c1ccc(-c2nc(C(=O)Nc3ccccc3)cs2)cc1 do in these assays?
GPR151 activ: 0; FBW7 activator: 0; TEAD-YAP inh: 9; MITF inh: -7

What do the screens show for `Cc1c(Br)c([N+](=O)[O-])nn1CC(=O)N(C)C1CCCCC1`?
GPR151 activ: 2; FBW7 activator: 0; TEAD-YAP inh: -3; MITF inh: 6

How did CCOc1ccc(-c2nnc3ccc(SC(CC)C(=O)OC)nn23)cc1 (configuration not stated) do in these assays?
GPR151 activ: 1; FBW7 activator: 0; TEAD-YAP inh: -8; MITF inh: -4

Results for Cc1cc(C(C#N)c2ccc(Cl)cc2Cl)n2ncnc2n1 (configuration not stated) ?
GPR151 activ: -1; FBW7 activator: 0; TEAD-YAP inh: 7; MITF inh: 14

How did O=c1c2cccc3c2c(nn1Cc1ccccc1Cl)-c1ccccc1-3 do in these assays?
GPR151 activ: 0; FBW7 activator: 0; TEAD-YAP inh: 3; MITF inh: 3

What do the screens show for `O=c1c2c(-c3ccccc3)csc2ncn1Cc1ccc([N+](=O)[O-])cc1`?
GPR151 activ: 5.6*; FBW7 activator: 0; TEAD-YAP inh: 4; MITF inh: 20; GPR151 conf act: -1; GPR119 counter: -3

What do the screens show for `CCn1c(SCC(=O)Nc2nc(C)c(C)s2)nnc1-c1ccccc1`?
GPR151 activ: 0; FBW7 activator: 1; TEAD-YAP inh: 4; MITF inh: 5

How did CC1(C)CC(=O)C2=C(C1)Nc1cc(C(=O)c3ccccc3)ccc1N1C(=O)c3ccccc3C21 (configuration not stated) do in these assays?
GPR151 activ: 5.1*; FBW7 activator: 0; TEAD-YAP inh: 17; MITF inh: 2; GPR151 conf act: 1; GPR119 counter: 9

How did COc1ccccc1NC(=O)CSc1nc2ccsc2c(=O)n1Cc1ccccc1 do in these assays?
GPR151 activ: 6.0*; FBW7 activator: 0; TEAD-YAP inh: 4; MITF inh: 0; GPR151 conf act: 1; GPR119 counter: 10

What do the screens show for `COc1ccc(C(CC(=O)O)NC(=O)c2ccc(Cl)cc2)cc1OC` (configuration not stated)?
GPR151 activ: 0; FBW7 activator: 0; TEAD-YAP inh: -1; MITF inh: -20

Results for COc1cc(C2C(C#N)=C(N)OC3=C2C(=O)CC(C)(C)C3)ccc1OC(C)=O (configuration not stated) ?
GPR151 activ: 5.3*; FBW7 activator: 0; TEAD-YAP inh: 2; MITF inh: -2; GPR151 conf act: 1; GPR119 counter: 5
